PubChem BioAssay
Values joined by “and” are separate entries in the source; they are usually repeats but may differ in a detail not shown here. Equal values may be shown once. Results filed as inconclusive are left out. Active and inactive are the calls of the source.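 Rule for the calls, unless noted: active = normalized viability below 100% at a tested concentration; inactive = the rest.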

Tests used:
[1] = growth inhibition of DIPG glioma cells, dose response, cell-based, SU-DIPG-XIII, MIPE4.0, CellTiter-Glo, qHTS (AID 1347061; cut-off not given, nearly all actives have AC50 up to about 37 µM;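 note: cells exposed to compound for 48 hours before readout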); conditions: SU-DIPG-XIII viability, CellTiter-Glo ATP luminescence
[2] = growth inhibition of DIPG glioma cells, dose response, cell-based, JHH-DIPG-1, MIPE4.0, CellTiter-Glo, qHTS (AID 1347062; cut-off not given, nearly all actives have AC50 up to about 27 µM); conditions: JHH-DIPG-1 viability, CellTiter-Glo ATP luminescence
[3] = viability loss in pontine glioma line – cell-based, SU-DIPG-XXV, MIPE5.0, CellTiter-Glo, qHTS, dose response (AID 1347065; cut-off not given, nearly all actives have AC50 up to about 26 µM;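 note: cells exposed to compound for 48 hours before ATP readout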); conditions: CellTiter-Glo ATP luminescence
[4] = SU-DIPG-XXV glioma cell viability, MIPE5.0 library, qHTS (AID 1347068; cut-off not given, nearly all actives have IC50 up to about 30 µM)
[5] = sensitizers of A549 cells to miR-34 induction, primary screen, imaging, A549 dox-inducible miR-34, nuclei and caspase counts (AID 1347080;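 active = compounds whose cell count with miR-34 switched on is under 0.7 times the count with it off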); conditions: A549 miR-34 inducible, Hoechst nuclei count, 48 h
[6] = modifiers of HSF1 nuclear foci, imaging, Selleck Cancer Library (AID 1347162; in the data active = plate-normalised HSF1 focus index below about 0.46); conditions: human cells, at 10 µM; SSMD: measured here: HSF1 foci SSMD mean; cell count: measured here: cell number; plate-normalised HSF1 focus index: stronger effect = lower value
[7] = survival rescue of mitochondrial mutant cells in low glucose, primary screen, MELAS cybrids, Rieske KO mouse fibroblasts, CellTiter-Glo (AID 1508586;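 active = mean z-score across replicates of 1.96 or higher in either the MELAS or the Rieske mutant cell line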;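 note: z relative to plate mean and SD of compound and empty wells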)
[8] = ovarian cancer cell viability with rucaparib, profiling panel, oncology-focused library, rucaparib conditional (AID 1508598); conditions: patient-derived ovarian cancer cells, CellTiter-Glo viability, 144 h, stronger effect = lower value
[9] = SU-DIPG-VI glioma cell viability, MIPE4.0 library, CellTiter-Glo luminescence, qHTS (AID 1347066; cut-off not given, nearly all actives have AC50 up to about 30 µM;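 note: cells exposed to compound for 48 hours before readout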); conditions: CellTiter-Glo ATP luminescence
[10] = JHH-DIPG-1 glioma cell viability, MIPE5.0 library, CellTiter-Glo luminescence, qHTS (AID 1347067; cut-off not given, nearly all actives have AC50 up to about 26 µM;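 note: cells exposed to compound for 48 hours before readout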); conditions: JHH-DIPG-1 glioma viability, CellTiter-Glo ATP luminescence
[11] = stronger effect = lower value, cell number ratio, induced over uninduced
[12] = measured here: relative caspase fold change +Dox/-Dox
[13] = measured here: total cells with miR-34 induction, stronger effect = lower value
[14] = measured here: total cells without miR-34 induction
[15] = MELAS cybrid survival, CellTiter-Glo 48 h, stronger effect = higher value
[16] = Rieske KO mouse fibroblast survival, CellTiter-Glo 72 h

Cc1cnc(-c2cnc(NCCNc3ccc(C#N)cn3)nc2-c2ccc(Cl)cc2Cl)[nH]1
3740: cell count [5, 14]
0.884: fold change [5, 12]
-0.0886: z-score [7, 16]
2900: cell count [5, 13]
inactive: outcome [1] | outcome [2] | outcome [3] | outcome [4] | fold change [5, 11] 0.776 | plate-normalised HSF1 focus index [6] 0.999 | z-score [7, 15] -0.0957 | viability ([8]; at 0.000305 µM, OCI-C5x cells, with rucaparib 10 µM, 100% = cells with rucaparib alone) 111% | viability ([8]; at 0.000305 µM, OCI-C5x cells, without rucaparib) 124% | viability ([8]; at 0.000305 µM, OCI-P5x cells, with rucaparib 20 µM, 100% = cells with rucaparib alone) 101% | viability ([8]; at 0.000305 µM, OCI-P5x cells, without rucaparib) 106% | viability ([8]; at 0.00122 µM, OCI-C5x cells, with rucaparib 10 µM, 100% = cells with rucaparib alone) 108% | viability ([8]; at 0.00122 µM, OCI-C5x cells, without rucaparib) 122% | viability ([8]; at 0.00122 µM, OCI-P5x cells, with rucaparib 20 µM, 100% = cells with rucaparib alone) 101% | viability ([8]; at 0.00122 µM, OCI-P5x cells, without rucaparib) 106% | viability ([8]; at 0.00488 µM, OCI-C5x cells, with rucaparib 10 µM, 100% = cells with rucaparib alone) 118% | viability ([8]; at 0.00488 µM, OCI-C5x cells, without rucaparib) 114% | viability ([8]; at 0.0195 µM, OCI-C5x cells, with rucaparib 10 µM, 100% = cells with rucaparib alone) 126% | viability ([8]; at 0.0195 µM, OCI-C5x cells, without rucaparib) 129% | viability ([8]; at 0.0195 µM, OCI-P5x cells, without rucaparib) 102% | viability ([8]; at 0.0781 µM, OCI-C5x cells, with rucaparib 10 µM, 100% = cells with rucaparib alone) 113% | viability ([8]; at 0.0781 µM, OCI-C5x cells, without rucaparib) 116% | viability ([8]; at 0.0781 µM, OCI-P5x cells, with rucaparib 20 µM, 100% = cells with rucaparib alone) 102% | viability ([8]; at 0.313 µM, OCI-C5x cells, with rucaparib 10 µM, 100% = cells with rucaparib alone) 127% | viability ([8]; at 0.313 µM, OCI-C5x cells, without rucaparib) 127% | viability ([8]; at 1.25 µM, OCI-C5x cells, with rucaparib 10 µM, 100% = cells with rucaparib alone) 121% | viability ([8]; at 1.25 µM, OCI-C5x cells, without rucaparib) 115% | viability ([8]; at 5 µM, OCI-C5x cells, without rucaparib) 133%
-0.145: SSMD [6]
active: viability ([8]; at 0.00488 µM, OCI-P5x cells, with rucaparib 20 µM, 100% = cells with rucaparib alone) 98% | viability ([8]; at 0.00488 µM, OCI-P5x cells, without rucaparib) 99% | viability ([8]; at 0.0195 µM, OCI-P5x cells, with rucaparib 20 µM, 100% = cells with rucaparib alone) 88.1% | viability ([8]; at 0.0781 µM, OCI-P5x cells, without rucaparib) 99.7% | viability ([8]; at 0.313 µM, OCI-P5x cells, with rucaparib 20 µM, 100% = cells with rucaparib alone) 93.1% | viability ([8]; at 0.313 µM, OCI-P5x cells, without rucaparib) 99.5% | viability ([8]; at 1.25 µM, OCI-P5x cells, with rucaparib 20 µM, 100% = cells with rucaparib alone) 93.8% | viability ([8]; at 1.25 µM, OCI-P5x cells, without rucaparib) 91.8% | viability ([8]; at 5 µM, OCI-C5x cells, with rucaparib 10 µM, 100% = cells with rucaparib alone) 80.9% | viability ([8]; at 5 µM, OCI-P5x cells, with rucaparib 20 µM, 100% = cells with rucaparib alone) 58.5% | viability ([8]; at 5 µM, OCI-P5x cells, without rucaparib) 78%
7270: cell count [6]

O=C(O)CC/C=C\CC[C@@H]1[C@@H](N2CCCCC2)[C@@H](O)C[C@@H]1OCc1ccc(-c2ccccc2)cc1
inactive: outcome [1] | outcome [2] | outcome [3] | outcome [9] | outcome [10] | outcome [4]

COCCNCCCn1c(C(=O)CF)c(-c2ccc(C)cc2)c2c(N)ncnc21
inactive: outcome [1] | outcome [2] | outcome [10] | outcome [4]

c1ccc2c(Oc3nc(Nc4ccc(N5CCOCC5)cc4)c4ncn(C5CCCCC5)c4n3)cccc2c1
0.0671: z-score [7, 16]
6180 and 6930: cell count [5, 14]
active: AC50 [10] 13.2 µM
inactive: outcome [1] | outcome [2] | outcome [9] | outcome [4] | fold change [5, 11] 0.897 and 0.992 | z-score [7, 15] -0.486
5540 and 6870: cell count [5, 13]
0.721 and 0.438: fold change [5, 12]
